Hits are enriched below; roughly 1.5% of the tested compounds scored in any of these assays.
eLon inh: inhibitors of E. coli Lon protease | hit rate 0.42% among 360,000 | purified E. coli Lon protease, fluorescence polarization | inhibition, % at 7.94 µM | AID 602123 | P0A9M0; in the data active means inhibition above about 13%, passing the limit was not always enough;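 further: 0% = enzyme with probe and DMSO and 100% = no enzyme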
GLD-1 RNA inh: GLD-1-TGE RNA interaction inhibition (C. elegans); Q17339; purified GLD-1 + fluorescein TGE RNA, fluorescence polarization; inhibition, % at 5.96 µM; hit rate 0.44% among 320,000; AID 2280;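 active means percent inhibition above a per-plate cutoff, the plate mean of test compounds plus 3 SD, cut at about 30% in these data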;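 further: 0% = DMSO wells with GLD-1 and probe and 100% = wells lacking GLD-1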
MCL1 BIM primary: MCL1-BIM-BH3 interaction inhibition (human) | hit rate 0.68% among 320,000 | GST-MCL1 / FITC-Bim-BH3 fluorescence polarization | Q07820 | inhibition, % at 10.9 µM;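 active means inhibition above the mean inhibition of all tested compounds plus 3 SD, set per campaign, cut at about 40% in these data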;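 further: 0% = DMSO wells and 100% = unlabeled Bim-BH3 peptide control; higher means more loss of mP so more displacement of Bim peptide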
MEX-5 binding: C. elegans MEX-5 TCR-2 RNA binding activity; AID 1832; hit rate 0.38% among 300,000; activity score (negative = inhibition of binding), % at 10 µM; Q9XUB2; MEX-5/FITC-TCR2 RNA binding, fluorescence polarization; active compounds read low;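 active means inhibition past about -25% in most replicates, and total fluorescence under double the plate's negative control median, limit read from the data; inconclusive means replicates evenly split on the limit, or fluorescence at least double controls; inactive means too little inhibition in most replicates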;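 further: 0% = DMSO and -100% = 5 µM competing unlabeled TCR2 RNA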
Target sequence (Q9XUB2 whole entry, looked up): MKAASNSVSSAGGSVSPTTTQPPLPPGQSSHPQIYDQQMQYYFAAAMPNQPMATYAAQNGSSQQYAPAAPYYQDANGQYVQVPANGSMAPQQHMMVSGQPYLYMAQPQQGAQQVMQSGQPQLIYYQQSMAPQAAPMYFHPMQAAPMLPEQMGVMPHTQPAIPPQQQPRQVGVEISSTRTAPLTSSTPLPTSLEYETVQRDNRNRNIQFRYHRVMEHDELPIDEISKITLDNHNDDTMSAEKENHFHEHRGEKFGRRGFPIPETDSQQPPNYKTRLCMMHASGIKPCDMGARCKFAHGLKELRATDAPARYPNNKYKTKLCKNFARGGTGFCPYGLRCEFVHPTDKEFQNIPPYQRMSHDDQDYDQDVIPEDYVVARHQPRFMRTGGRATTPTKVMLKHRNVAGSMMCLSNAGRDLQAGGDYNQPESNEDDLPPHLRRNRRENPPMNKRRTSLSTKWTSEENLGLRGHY
BCLXL inh: Bcl-xL (human) inhibition; Q07817; GST-Bcl-xL / FITC-Bim BH3 peptide fluorescence polarization; inhibition, % at 10.9 µM; hit rate 0.7% among 320,000;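 active means inhibition above the mean of all tested compounds plus 3 SD, cutoff set per campaign, cut at about 30% in these data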;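 further: 0% = DMSO wells and 100% = unlabeled Bim-BH3 peptide competitor; inhibitors lower millipolarization by displacing the labeled peptide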
Target sequence (Q07817 whole entry, looked up): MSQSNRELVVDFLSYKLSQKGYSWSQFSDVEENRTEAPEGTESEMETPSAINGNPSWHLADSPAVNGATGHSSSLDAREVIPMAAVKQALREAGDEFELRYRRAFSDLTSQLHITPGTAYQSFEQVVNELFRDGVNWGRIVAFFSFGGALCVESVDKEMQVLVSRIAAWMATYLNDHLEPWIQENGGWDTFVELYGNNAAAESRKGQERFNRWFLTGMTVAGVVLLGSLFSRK
EBV gp42 block: blocks Epstein-Barr virus glycoprotein 42 binding | inhibition, % (tested at 21.74 µM) | Fluorescence polarization binding assay, mP read-out | hit rate 0.42% among 220,000 | AID 1085 | Q1HVG2; in the data active means inhibition above about 50%
BCLXL inh confirm: counter-screen for MCL1 inhibitors: confirmation of human Bcl-xL inhibitors; shares compounds with MCL1 BIM primary; GST-Bcl-xL / FITC-Bim BH3 peptide FP binding; inhibition, % at 10.9 µM; hit rate 54% among 1,700; AID 2166;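 active means inhibition above a cutoff equal to the mean inhibition of all tested compounds plus 3 SD, cut at about 30% in these data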;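 further: 0% = DMSO wells and 100% = unlabeled Bim BH3 control peptide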
MCL1 inh confirm: MCL1-BIM-BH3 interaction inhibition, confirmation. shares compounds with MCL1 BIM primary. GST-MCL1 / FITC-Bim-BH3 fluorescence polarization. inhibition, % at 10.9 µM. hit rate 61% among 1,700. AID 2168;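 active means inhibition above the average of all tested compounds plus 3 SD, cut at about 40% in these data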;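 further: 0% = DMSO wells and 100% = unlabeled Bim-BH3 control peptide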
GLD-1 TGE cf: confirmation of C. elegans GLD-1 TGE RNA binding inhibitors. shares compounds with GLD-1 RNA inh. GLD-1/FL-TGE RNA fluorescence polarization, biochemical. inhibition, % at 5.96 µM. hit rate 10% among 550. AID 2459;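 active means average inhibition across triplicates above the hit cutoff set in the primary screen, cut at about 32% in these data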;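 further: 0% = GLD-1 with RNA probe and DMSO and 100% = wells lacking GLD-1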
eLon confirm: E. coli Lon inhibition confirmation. inhibition, % at 7.94 µM. purified E. coli Lon, fluorescence polarization. shares compounds with eLon inh. hit rate 31% among 1,400. AID 602230; in the data active means inhibition above about 16%;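 further: 0% = enzyme with probe and DMSO and 100% = no enzyme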
Numbers without * were called inactive.

How did C=Cn1ccnc1CC(O)c1ccc(OC)cc1 (stereo unspecified) do in these assays?
eLon inh: 11; GLD-1 RNA inh: 3; MCL1 BIM primary: 2; MEX-5 binding: -1; BCLXL inh: 3

Results for COc1cc(/C=C(\C#N)c2nc(-c3cc4ccccc4oc3=O)cs2)ccc1O ?
eLon inh: -26; GLD-1 RNA inh: -7; MCL1 BIM primary: 3; MEX-5 binding: -6; BCLXL inh: 2; EBV gp42 block: -66

How did CC1CCN(CCCNC(=O)c2cc3c(=O)n(C)c4ccccc4c3n2C)CC1 do in these assays?
eLon inh: -2; GLD-1 RNA inh: -2; MCL1 BIM primary: 4; MEX-5 binding: 0; BCLXL inh: 6; EBV gp42 block: 3

How did CN(C)CCN(C)Cc1ccccc1Sc1cccc2ccccc12 do in these assays?
eLon inh: 3; GLD-1 RNA inh: -9; MCL1 BIM primary: -4; MEX-5 binding: -1; BCLXL inh: 3; EBV gp42 block: -8

Results for O=c1c2ccccc2[nH]c2ccc(O)cc12 ?
eLon inh: 84*; GLD-1 RNA inh: 108*; MCL1 BIM primary: 89*; MEX-5 binding: -6; BCLXL inh: 74*; BCLXL inh confirm: 98*; MCL1 inh confirm: 145*; eLon confirm: 71*

Results for Cc1ccc(SCCC(=O)NNC(=O)c2ccccc2F)cc1 ?
eLon inh: 0; GLD-1 RNA inh: -5

How did CCOC(=O)N1CCc2[nH]c3ccc(C)cc3c2C1 do in these assays?
eLon inh: 10; GLD-1 RNA inh: 53*; MCL1 BIM primary: 63*; MEX-5 binding: -6; BCLXL inh: 66*; EBV gp42 block: 5; BCLXL inh confirm: 9; MCL1 inh confirm: 8; GLD-1 TGE cf: 11

What do the screens show for `O=C(NC1CCCc2c1cnn2-c1ccccc1F)c1ccccn1` (stereo unspecified)?
eLon inh: -8; GLD-1 RNA inh: -4; MCL1 BIM primary: 5; MEX-5 binding: 2; BCLXL inh: 3

How did O=C(CN1CCCCC1)NNc1nc(-c2ccccc2)c2cc(Br)ccc2n1 do in these assays?
eLon inh: 15; GLD-1 RNA inh: -2; MCL1 BIM primary: 6; MEX-5 binding: -4; BCLXL inh: 2; EBV gp42 block: -5

How did O=C(N/N=C/c1sc(=O)[nH]c1-[n+]1ccc2ccccc2c1)c1ccccc1[O-] do in these assays?
eLon inh: 134*; GLD-1 RNA inh: 165*; MCL1 BIM primary: 178*; MEX-5 binding: -14; BCLXL inh: 156*; BCLXL inh confirm: 31*; MCL1 inh confirm: 32; eLon confirm: 48*

How did O=[n+]1c2c(n([O-])c3cc(F)c(N4CCCC4)cc31)CCC2 do in these assays?
eLon inh: 151*; GLD-1 RNA inh: 161*; MCL1 BIM primary: active; MEX-5 binding: inconclusive; BCLXL inh: 191*; BCLXL inh confirm: 186*; MCL1 inh confirm: active; eLon confirm: 190*

Results for CCOc1ccc(N=C/C=C/c2ccccc2)c(O)c1 ?
eLon inh: 14; GLD-1 RNA inh: 72*; MCL1 BIM primary: 87*; MEX-5 binding: -4; BCLXL inh: 84*; EBV gp42 block: 0; BCLXL inh confirm: 14; MCL1 inh confirm: 20; GLD-1 TGE cf: 3

How did O=C(Cn1cc(Cl)c([N+](=O)[O-])n1)NCCC1=CCCCC1 do in these assays?
eLon inh: 2; GLD-1 RNA inh: -2; MCL1 BIM primary: -2; MEX-5 binding: 3; BCLXL inh: 3

What do the screens show for `O=C1c2cccc3cc([N+](=O)[O-])cc(c23)C(=O)N1/N=C/c1ccc(O)cc1O`?
eLon inh: 17*; GLD-1 RNA inh: 60*; MCL1 BIM primary: 61*; MEX-5 binding: 0; BCLXL inh: 56*; EBV gp42 block: 96*; BCLXL inh confirm: 27; MCL1 inh confirm: 31; GLD-1 TGE cf: 11; eLon confirm: 20*

Results for CCOc1ccc(NC(=O)CN(C)C(=O)c2cc3c(s2)CCC(C)C3)cc1OCC (stereo unspecified) ?
eLon inh: -1; GLD-1 RNA inh: 0; MCL1 BIM primary: 2; BCLXL inh: 7

How did O=C1C=C(Nc2cccc3cccnc23)c2ccccc2C1=O do in these assays?
eLon inh: 8; GLD-1 RNA inh: 34*; MCL1 BIM primary: 59*; MEX-5 binding: -31*; BCLXL inh: 55*; BCLXL inh confirm: 45*; MCL1 inh confirm: 46*; GLD-1 TGE cf: -4

Results for O=C(N/N=C/c1cc(Br)c(Br)o1)c1cccnc1 ?
eLon inh: 27*; GLD-1 RNA inh: 40*; MCL1 BIM primary: 126*; MEX-5 binding: -12; BCLXL inh: 94*; EBV gp42 block: -9; BCLXL inh confirm: 34*; MCL1 inh confirm: 44*; GLD-1 TGE cf: 3; eLon confirm: 6

Results for O=C1/C(=C\c2ccco2)NC(=S)N1c1ccccc1 ?
eLon inh: 2; GLD-1 RNA inh: 55*; MCL1 BIM primary: 50*; MEX-5 binding: -2; BCLXL inh: 34*; EBV gp42 block: 3; BCLXL inh confirm: 14; MCL1 inh confirm: 17; GLD-1 TGE cf: -3

How did C=CCOC(=O)C1=C(C)Nc2ncnn2C1c1cc(Br)ccc1F (stereo unspecified) do in these assays?
eLon inh: -1; GLD-1 RNA inh: 1; MCL1 BIM primary: 6; MEX-5 binding: 2; BCLXL inh: 6; EBV gp42 block: -19

How did O=C1CCN2C=Nc3cccc4ccc1c2c34 do in these assays?
eLon inh: active; GLD-1 RNA inh: 169*; MCL1 BIM primary: active; MEX-5 binding: inconclusive; BCLXL inh: active; EBV gp42 block: 137*; BCLXL inh confirm: 192*; MCL1 inh confirm: active; eLon confirm: active

What do the screens show for `Cc1[nH]c(SCC(=O)c2c(N)n(C)c(=O)n(C)c2=O)nc1Cc1ccccc1`?
eLon inh: -4; GLD-1 RNA inh: 1

Results for CC(=O)N1CCc2c(sc(NC(=O)C3CCCN3S(=O)(=O)c3cccs3)c2C(N)=O)C1 (stereo unspecified) ?
eLon inh: 40*; GLD-1 RNA inh: 115*; MCL1 BIM primary: 64*; MEX-5 binding: -35*; BCLXL inh: 67*; BCLXL inh confirm: 67*; MCL1 inh confirm: 76*; eLon confirm: 14

What do the screens show for `CCN(CC)c1ccc(C=C2C(=O)OC3(CCCCC3)OC2=O)cc1`?
eLon inh: -7; GLD-1 RNA inh: -22; MCL1 BIM primary: -46; MEX-5 binding: 5; BCLXL inh: -21; EBV gp42 block: -89

How did O=[n+]1c2c(n([O-])c3cc(F)c(N4CCCC4)cc31)CCCC2 do in these assays?
eLon inh: 114*; GLD-1 RNA inh: 145*; MCL1 BIM primary: active; MEX-5 binding: inconclusive; BCLXL inh: 181*; EBV gp42 block: 101*; BCLXL inh confirm: 173*; MCL1 inh confirm: active; eLon confirm: 111*

Screening data: PubChem, several laboratories
